miR122 inh – blocks miR-122 activity in Huh7 sensor cells; Huh7 miR-122 Renilla luciferase sensor, 48 h; neutral wells = 0, positive control = 100; activation (reporter increase), % at 12.5 µM; 340,000 tested, 0.3% active; AID 602342;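 active = mean replicate activation score at least 90 and every replicate individually at or above 90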;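 also: higher luciferase means less miR-122 activity so hits act as miR-122 inhibitors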
Wnt act – activators of Wnt/beta-catenin signaling | Wnt/beta-catenin reporter cell assay, activator, plate reader | activation, % at 9.35 µM | 300,000 tested, 1.2% active; in the data active = activation above about 30%, passing the limit was not always enough;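 also: 0% = neutral control wells and 100% = positive control wells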
MITF act – activators of MITF-driven TRPM1 promoter activity in SK-MEL-5 cells; SK-MEL-5 TRPM1-promoter luciferase, 24 h; % of positive control, neutral wells = 0; activation, % at 12.5 µM; 300,000 tested, 0.75% active; AID 588334;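 active = mean activation of at least 80% with every replicate also reaching 80%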;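 also: 0% = neutral control wells and 100% = parthenolide positive control wells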
esBAF inh – blocks esBAF chromatin remodeling in mouse ES cells; AID 602393; 350,000 tested, 2% active; Bmi1-luciferase knock-in reporter, 24 h; 100% = twice the neutral-well signal; reporter increase, % at 12.5 µM; in the data active = activation above about 40%;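 also: 0% = median of the plate's neutral control wells and 100% = double that signal; a rise in the Bmi1 reporter signal indicates esBAF inhibition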
Env fusion inh – inhibitors of HIV Env-mediated cell fusion; HeLa-JRFL Env/CEM21 cell fusion, luciferase; inhibition, % at 12.3 µM; 360,000 tested, 1.1% active; AID 651610;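 active = mean replicate inhibition score of at least 50 and every replicate individually at or above 50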;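 also: 0% = plate neutral controls and 100% = maraviroc near 300 nM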
* = called active by the depositor; ? = inconclusive; / = no result given; [ ] = another dose, or the depositor's remark. This is a sample that favours compounds with a hit; in the whole collection about 3.4% have one here.

SMILES | miR122 inh | Wnt act | MITF act | esBAF inh | Env fusion inh
COc1cc(S(=O)(=O)N(CCc2ccccc2)Cc2cccs2)ccc1-n1cnnn1 | ? | -2 | 6 | -5 | ?
NCCc1nnc(SCc2ccccc2F)o1 | -2 | -4 | / | 0 | -2
C[C@H]1CN([C@@H](C)CO)C(=O)c2cc(C3=CCCCC3)cnc2O[C@@H]1CN(C)CC1CCCC1 | / | / | / | -6 | 11[16.7 µM]
c1ccc2c(-c3csc(-c4ccncc4)n3)c[nH]c2c1 | -6 | 28 | 126* | 52* | -145
C[C@H]1CCCCO[C@@H](CN(C)Cc2ccncc2)[C@@H](C)CN([C@@H](C)CO)C(=O)c2cc(NC(=O)Nc3cccc4ccccc34)ccc2O1 | -7[16.7 µM] | / | / | 1 | 70*[16.7 µM]
CCc1ccccc1NC(=O)c1cc2sccc2n1C | -1 | 1 | 8 | 12 | -26
O=C(C[C@H]1CC[C@@H](NC(=O)NC2CCCCC2)[C@@H](CO)O1)NCc1ccc(F)cc1 | 3[16.7 µM] | / | / | 0 | 0[16.7 µM]
CC(C)(C)OC(=O)CC[C@@H](C(=O)N1CCN(C(=O)OC(C)(C)C)CC1)n1cc(C(Cc2ccc(O)cc2)NC(=O)OC(C)(C)C)nn1 (some centres not stated) | -4 | 0 | -9 | 1 | 62*
Cn1c(=O)c2c(nc(SCC(=O)NCc3ccc4c(c3)OCO4)n2Cc2ccc(F)cc2)n(C)c1=O | 0 | -5 | -7 | -5 | 137*
CN1C(=O)c2cc(NC(=O)c3ccc(F)cc3)ccc2OC[C@H]2O[C@H](CC(=O)N3CCOCC3)CC[C@H]21 | 4[16.7 µM] | / | / | 2 | -14[16.7 µM]
C[C@H]1CN([C@@H](C)CO)C(=O)c2cccc(NC(=O)c3cnccn3)c2O[C@H]1CN(C)Cc1ccc(-c2ccccc2)cc1 | 6[16.7 µM] | / | / | 0 | /
C[C@H](CO)N1C[C@H](C)[C@H](CN(C)S(=O)(=O)c2ccccc2)Oc2c(NC(=O)c3nc4ccccc4s3)cccc2C1=O | 2[16.7 µM] | / | / | 4 | 0[16.7 µM]
CCN1C(=O)[C@H]2[C@@H](c3ccc(C)cc3)N3C(=O)N(c4cccc(Br)c4)C(=O)[C@@]3(CC(C)C)[C@H]2C1=O | 6 | -1 | 0 | -2 | 104*
C[C@H](CO)N1C[C@H](C)[C@H](CN(C)Cc2ccccc2)OCCCC[C@H](C)Oc2ccc(NC(=O)Nc3cccc4ccccc34)cc2C1=O | 4[16.7 µM] | / | / | -5 | 114*[16.7 µM]
COCc1ccc(C(=O)N(C)CC2CCCN(CCc3ccc(Cl)cc3)C2)o1 (configuration not stated) | / | -2 | 9 | -2 | 2
COc1ccc(NC(=O)COc2ccc(N(C)S(=O)(=O)c3ccc(Cl)cc3)cc2)cc1OC | -17 | -14 | -40 | -30 | 57*
Cc1ccc(S(=O)(=O)N2CCCCCC2)cc1C(=O)NCc1ccccn1 | / | -1 | 8 | -5 | 2
CC(/C=N/NC(=O)c1cccc(F)c1)=C\c1ccccc1 | 7 | 40* | 44 | 7 | -315
COc1cc(/C=N/NC(=O)CC2(C)OCCCO2)ccc1OCc1ccccc1 | 22 | / | -1 | 42* | 5
CCOC(=O)c1c(-c2ccccc2)nc2ccc(C)cn12 | 3 | 47* | 43 | 47* | -236
OC[C@@H]1[C@@H](c2ccc(F)cc2)C(c2ccccc2)=NN1c1ccccc1 | -1 | -2 | 20 | -2 | 71
CC(C)(C)c1ccc(C(=O)CCCSC2=C(C#N)C(c3ccco3)C3=C(CCCC3=O)N2)cc1 (configuration not stated) | 29 | -4 | -2 | 2 | 79*
Nc1nc2ccc(O)cc2s1 | -5 | 2 | / | -9 | -22
Cc1ccc(S(=O)(=O)/N=C2/C=C(C3C(=O)CC(C)(C)CC3=O)C(=O)c3ccccc32)cc1 | 24 | 63* | / | ? | -141
COc1ccc(NC(=O)O[C@H](c2ccc(OCCO)cc2)[C@@H](C)CCO)cc1 | / | / | / | / | 2[16.7 µM]
SMILES | miR122 inh | Wnt act | MITF act | esBAF inh | Env fusion inh
Cc1ccccc1OCC(=O)Nc1cccc(C(=O)O)c1 | / | -5 | -92 | / | 76*
COc1ccc(C(=O)Cc2ccc3c(c2)OCO3)c(O)c1 | / | 37* | 77 | / | -65
C=CCS/C(N)=N\N=C\c1c(O)ccc2ccccc12 | -8 | 99* | 58 | ? | -127
Cc1noc(C)c1NC(=O)Nc1cccc2c1O[C@@H](CN(C)C(=O)NC(C)C)[C@H](C)CN([C@H](C)CO)C2=O | 1[16.7 µM] | / | / | -2 | -23[16.7 µM]
CNC(=O)C[C@@H]1CC[C@@H]2[C@@H](COc3ccc(NC(=O)Nc4cccc(F)c4)cc3C(=O)N2C)O1 | -12[16.7 µM] | / | / | 3 | 10[16.7 µM]
CCN(C(=O)c1ccc2c(Cl)c3c(nc2c1)CCC3)c1ccc(C)c(C)c1 | / | -3 | -2 | -4 | 28
CC(=O)c1cccc(OCc2cc(C(=O)NC3CCN(Cc4ccccc4)CC3)no2)c1 | -4 | -1 | -22 | 4 | -13
Cc1ccc2c(c1)c(C)c(C)n2CC(O)Cn1nc(C)cc1C (configuration not stated) | 1 | -3 | -17 | -3 | -42
CCC(=O)Nc1ccc2c(c1)OC[C@H](C)N(C(=O)CN(C)C)C[C@@H](C)[C@@H](OC)CN(C)C2=O | -8[16.7 µM] | / | / | -1 | -6[16.7 µM]
Cc1cc(Cl)ccc1OCC(=O)NCCOc1nc(N2CCOCC2)nc(N2CCOCC2)n1 | -6 | -4 | / | 1 | 94*
COC(=O)[C@]12CCCCC=C1N(CCC1=CCCCC1)C(=O)[C@H](CC(=O)NCc1ccc(OC)c(OC)c1)C2 | / | -5 | / | / | 80*
COCC(=O)Nc1ccc2c(c1)C(=O)N(C)[C@@H]1CC[C@@H](CC(=O)Nc3ccccc3)O[C@H]1CO2 | -2[16.7 µM] | / | / | 5 | -3[16.7 µM]
Cc1nccc(-c2ccc3c(c2)OCO3)n1 | / | 4 | -1 | / | -8
CC(C)(C)C(=O)Nc1cc(S(=O)(=O)Nc2ccc(Cl)cc2)ccc1O | 167* | 3 | -5 | / | 6
CN(C)c1cccc(C(=O)NCC(c2ccco2)N(C)C)c1 (configuration not stated) | / | 10 | 29 | 40* | -12
COc1cc(Cl)ccc1OCc1cc(C(=O)NC(C)Cc2cccnc2)no1 (configuration not stated) | 14 | -4 | 44 | 36 | -14
COc1cccc(S(=O)(=O)N[C@@H]2C=C[C@@H](CC(=O)NCc3ccccc3)O[C@@H]2CO)c1 | / | / | / | 3 | -2[16.7 µM]
C[C@H](CO)N1C[C@H](C)[C@H](CN(C)S(=O)(=O)c2ccc(F)cc2)OCCCC[C@H](C)Oc2ccc(NC(=O)c3ccccc3)cc2C1=O | -7[16.7 µM] | / | / | 6 | -9[16.7 µM]
Cc1cc(N/N=C/c2cccc(Cl)c2)nc(-n2nc(C)cc2C)n1 | 1 | -2 | / | 6 | 32
C=C(C)C1CC=C(C)C(=NNC(=O)c2ccncc2)C1 (configuration not stated) | -5 | -1 | -4 | 1 | /
Cc1nn2c(-c3ccccc3)ccnc2c1-c1ccccc1 | 1 | 40* | ? | / | -379
O=C(NC(=S)NC1CCCCC1)c1ccccc1 | -2 | 17 | 53 | 45* | -40

High-throughput results: PubChem BioAssay, Broad Institute
